Among the data in PubChem BioAssay (NCI) are growth inhibition values, retold here.

This is part of a sample that, as a whole, favours compounds with a hit. Of some 79,000 tested, about 15% had one in any assay. A number with no mark means an inactive call. Calls of active or inactive are those of the source. No stated cut-off is given here; in the data, active means growth inhibition above about 70%; inactive means the rest.

This assay in a line: NCI Yeast Anticancer Drug Screen. Data for the cln2 rad14 strain (AID 165).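 Further: 0% = growth equal to vehicle treated cultures.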 As to conditions: S. cerevisiae cln2 rad14 strain, at 50.0 µM, active compounds read high. The method, boiled down:
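cln2 rad14 yeast strain; compound exposure; growth inhibition read vs vehicle controls.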
Take `O=C(CN1CCCCC1)c1ccc(CCc2ccc(C(=O)CN3CCCCC3)cc2)cc1`: the growth inhibition was -61.1%.
The same measure for `CCCc1n[nH]c(=S)n1N1C(=S)NC(C)(C)C=C1C`: -10.8%.
The same measure for `CCCc1cc(=O)oc2c3c(c4c(c12)OC(C)(C)C=C4)O[C@H](C)[C@@H](C)C3O` (some centres undefined): -1.5%.
In the case of `O=C(O)COc1ccc(C(=O)O)cc1`, the growth inhibition was -53.7%.
The same measure for `C(=Nc1ccc(SSc2ccc(N=Cc3ccc4c(c3)OCO4)cc2)cc1)c1ccc2c(c1)OCO2`: -8.55%; for `COc1ccc2c(c1OC)C1(CCN(C)C)CC(O)CCC1C=C2` (centres undefined): -4.6%.
The value for `N#CC(C#N)=CN1CCCCC1` was 17.6%; that for `O=Cc1ccc2ccccc2c1` was -57.5%.
In the case of `CC1(C)C(=O)N=C(N)N1C(=O)OCc1ccccc1`, the growth inhibition is 13.8%.
As to `O=C(O)c1cc(=O)[nH]c(SCc2ccccc2)n1`, the growth inhibition is -30.2%.
The same measure for `O=C(O)C1CCC2CCCC21` (centres undefined): -10.9%.
Turning to `O=C(NC(Nc1ccc(F)cc1)(C(F)(F)F)C(F)(F)F)C(C(F)(F)F)C(F)(F)F`, the growth inhibition is 92.2% (active).
With `COC(=O)c1sc(=O)n(-c2ccccc2)c1SCc1ccccc1`, the growth inhibition is 12.9%.
The value for `COc1cc(/C=C(\OC(C)=O)c2ccc3c(c2)OCO3)cc(OC)c1OC` was 13.6%; that for `O=C(O)COc1c(F)cc(F)cc1Cl` was -1.05%.
The same measure for `COc1cc(C(=O)c2cocc2C(=O)c2ccc3c(c2)OCO3)cc(OC)c1OC`: -18.4%; for `COc1cc(/C=C/C(=O)NCCCCN)ccc1O`: 9.6%; for `CCC1(C(Cl)(Cl)Cl)C=CC(=O)C=C1`: 12.8%.
Take `CCC(C(=O)OC)C1CCCCC1` (centres undefined): the growth inhibition is -7.65%.
The value for `O=c1[nH]nc(SCc2ccccc2)c(=O)[nH]1` was -5.8%; that for `Nc1on(C(=O)c2ccccc2)c(=O)c1Cc1ccccc1` was -36%; that for `O=c1c2ccccc2nc(-c2ccccc2Cl)n1/N=C/c1ccc(Cl)cc1Cl` was -3.75%.
For `CCC(CCC#N)(CCC#N)C(=O)c1ccc(C)s1`, the growth inhibition is -19.8%.
As for `O=C(N/N=C/c1ccc(Cl)cc1Cl)c1ccccc1SSc1ccccc1C(=O)N/N=C/c1ccc(Cl)cc1Cl`, the growth inhibition is -8.1%.
